Out of some 68,000 compounds screened, about 2,700 (4%) showed an effect of 50% or more. The sample as a whole holds a higher share of strong results than the screen did.
What follows are compounds tested on Plasmodium berghei (assay: Screen against P. berghei liver stage (PbLuc), transformed with Luciferase, at 2uM). Conditions: tested at 2 uM.
Assay type: functional, HepG2

Structure (SMILES) | INHIBITION [%]
CC(C)COC(=O)N1CCCN(C(C)c2nc(C(C)C)no2)CC1 (stereo not given) | 4.49
CNC(=O)NCC(=O)N1CCCC1Cc1cccc(F)c1 (stereo not given) | 41.21
CCN1CCCC(c2c(-c3ccccc3)ncn2Cc2cccnc2)C1 (stereo not given) | -17.04
CCc1nnc2n1CCN(CC(=O)Nc1cc(C(C)(C)C)nn1C)C2 | 54.85
CC(C)N(Cc1ccc(C#N)cc1)Cc1nnsc1Cl | 22.34
CN(C)CC(=O)N1CCOCC2(C1)CN(c1ccccc1)C(=O)CO2 (stereo not given) | 17.78
CC(C)CNC(=O)[C@H]1CCS(=O)(=O)[C@@H]2CN(Cc3ccc(Cl)cc3)C[C@H]12 | 8.13
Cc1nn(CCC(=O)NC2CCCOC2)c(C)c1C (stereo not given) | -3.15
c1cnc(N2CC[C@@H](OCC3CC3)[C@@H]2Cc2cccnc2)nc1 | 23.21
CCN(C)C(=O)c1cc(-c2ccn(C(C)C)n2)n2ccccc12 | -8.84
Cc1cc(S(=O)(=O)Nc2cccc(OC(F)F)c2)sc1C(=O)O | 68.61
CC(NC(=O)N1CCCCCC1)c1ccc(S(N)(=O)=O)cc1 (stereo not given) | -36.8
O=C(c1c[nH]c(=O)[nH]1)N1CCc2ccccc21 | -63.68
Cn1cc(N2CCN(c3ccc(C#N)c(Cl)c3)CC2=O)cn1 | 52.3
CN1CCN(c2ncc3c(c2C(=O)O)CCN(C2CCOC2)C3)CC1 (stereo not given) | 21.28
COc1cc(NC(=O)c2cc(C)sc2C)c(C(=O)N(C)C)cc1OC | 58.24
CS(=O)(=O)NCC1CCCN(C(=O)Nc2cccc3ccccc23)C1 (stereo not given) | 58.93
COCCn1cncc1-c1nc2c([nH]1)CC(C)(C)CNC2=O | 8.54
CCN1CCC2(CC1)OCCN2C(=O)c1cc(Cl)c(OC)c(Cl)c1 | 19.62
Cc1ccc(CN2C[C@@H]3COC[C@H](NS(C)(=O)=O)[C@@H]3C2)s1 | 8.88
N#CCSCCCN1CCC(C(=O)N2CCCCCC2)CC1 | -28.22
O=C(NCCOc1ccc(Cl)cn1)Nc1nccs1 | 50.61
Cc1nc(N2CCC(CN3CCCC3)CC2)c2cnn(C)c2n1 | 7.08
Cc1ccc(-n2cc3[nH]c(=O)[nH]n3c2=O)cc1 | -15.37
CCOc1cccc(C(C)NC(=O)N2CCC(C(N)=O)CC2)c1 (stereo not given) | -31.3
CC(C)Cn1cc(C(=O)NC2CCS(=O)(=O)C2)c2ccccc2c1=O (stereo not given) | -70.1
Cn1cc(N2CCN(c3ccc(C#N)cc3Br)CC2=O)cn1 | 42.2
O=C(N1CCCC1)N1CCOCC2(CCN(Cc3cccs3)C2)C1 (stereo not given) | 25.31

Structure (SMILES) | INHIBITION [%]
Cn1cccc1C(=O)N1CCc2c(CNS(C)(=O)=O)cncc2C1 | 6.66
CNC(=O)C1CCN(C(=O)CCn2cccn2)CC1 | -84.03
CCN(Cc1cc(=O)n2cc(Br)ccc2n1)C1CC1 | -15.9
Cc1cnn(CC2CCCN2C(=O)c2cc3ccccc3[nH]2)c1 (stereo not given) | -20.11
Cn1cc(C(=O)N2C[C@H]3CC(Oc4ccccc4)C[C@H]3C2)cn1 (stereo not given in full) | -36.58
CSc1nsc(NC(=O)c2cc(C3CC3)nn2C)n1 | -11.3
COCCSCC(=O)NCc1ccc(N(C)C)cc1 | 47.04
CC(CC(=O)NS(=O)(=O)c1ccc2c(c1)OCCO2)c1ccc(F)cc1 (stereo not given) | 61.3
C1CCC(CNC2CCSCC2)(N2CCOCC2)CC1 | 60.13
COC1CCN(CCNC(=O)NC(C)c2ccc(F)c(F)c2)CC1 (stereo not given) | 54.29
Cc1nn(C)c(N(C)C)c1CNC(C)COc1ccc(F)cc1F (stereo not given) | 25.03
Cc1ccc(CCNC(=O)Cn2nc(C)n(Cc3ccccc3)c2=O)o1 | -9.48
CCOc1ccc(CN(C)C(=O)NC(C)c2nncn2C)cc1 (stereo not given) | -27.75
CNC(=O)[C@@H]1C[C@@H](n2cc(-c3ccc(CN4CC=CC4)cc3)nn2)CN1 | -21.75
Cn1nc(C2CCN(C(=O)c3cnccn3)C2)cc1CCO (stereo not given) | -18.15
Cc1[nH]ncc1C(=O)N(CC(C)C)CC(O)c1ccc(F)cc1 (stereo not given) | 25.65
CC(C)COCC1CN(Cc2cnn(C)c2)Cc2ncn(C)c21 (stereo not given) | 79.02
CC(C)C(=O)NC1COC2(CCN(C(=O)c3ccc[nH]3)CC2)C1 (stereo not given) | 25.46
CCN(CC)S(=O)(=O)N1C[C@H]2CC[C@@H](C1)N(Cc1cscn1)C2=O | 31.51
Fc1ccc(Cc2cnc(C3CCCN3)cn2)cc1 (stereo not given) | -2.89
CN(C)S(=O)(=O)NC1CCCc2c1cnn2-c1ccc(C(C)(C)C)cc1 (stereo not given) | 75.11
CC(C)Cn1cncc1-c1nc2c([nH]1)CC(C)(C)CNC2=O | -54.78
O=S(=O)(CC1CC1)c1ncc(CN2CCOCC2)n1CC1CCCO1 (stereo not given) | 3.49
O=C1C[C@@H]2CCN(Cc3ccccc3)C[C@@H]2CCN1c1ccccc1 | 44.84
CN1CCC(c2nnc3ccc(C(=O)N4CCCCC4)cn23)C1 (stereo not given) | 23.43
CCN(C)S(=O)(=O)N1C[C@H]2CC[C@@H](C1)N(Cc1cscn1)C2=O | 48.21
Cc1ccc(-n2ccnc2)c(C(=O)NCCOCC(F)(F)F)c1 | 16.98

— ChEMBL document CHEMBL4513216, “Probing the Open Global Health Chemical Diversity Library for Multistage-Active Starting Points for Next-Generation Antimalarials” (ACS Infect Dis, 2020)
